Laboratory results: PubChem BioAssay AID1688 (National Center for Advancing Translational Sciences (NCATS), 2009)
Among all 220,000 compounds or so, about 2,400 (1.1%) were called active. Roughly 7% stayed inconclusive and do not appear here. Calls follow the shape of the dose curve; as a rule, active = well fitted inhibition curve with a large enough effect; inconclusive = small, poorly fitted or top-dose-only effect, or effect the other way; inactive = no such curve, though single readings can be large or run the other way. The entries come from a sample that favours actives as a whole. A call without a number means that no potency is given here.

assay: qHTS Multiplex Assay to Identify Dual Action Probes in a Cell Model of Huntington: Aggregate Formation (GFP); conditions: PC12 HttQ103-GFP aggregates, Acumen cytometry, 40 h; series mostly up to 9.22 µM; also: nearly all actives have a fitted effect of over 60% in size
Summary of the method: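 Aggregate formation scored by laser-scanning cytometer (488 excitation, 500–530 emission) in lysed PC12 cells expressing Q103-GFP after 100 nM tebufenozide induction; library tested in dose series, with ATPLite reagent added in the multiplex.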
Potency is read from the fitted curve at half-maximal effect.

SMILES | Potency
O=C(CCCN1C(=O)/C(=C/c2ccco2)SC1=S)Nc1ccccc1 | 25.1 µM (active)
O=C(NCCCn1ccnc1)C(=O)NCC1OCCN1S(=O)(=O)c1cc(F)ccc1F (stereo unspecified) | inactive
COC(=O)c1ccc(COc2ccc(/C=N/NC(=O)C(=O)Nc3ccc(OC)cc3)cc2OC)o1 | inactive
Cc1cc(C(=O)Nc2c(C)nn(Cc3ccccc3)c2C)on1 | inactive
Cc1ccc(-c2c[n+](=O)c3c(n2[O-])CCC3)cc1 | inactive
COCCn1c(C)cc(C(=O)CSc2ncnc3sc4c(c23)CCC4)c1C | 6.31 µM (active)
COC(=O)C(C)Sc1nc2c(c(=O)n(C)c(=O)n2C)n1Cc1cccc(C)c1 (stereo unspecified) | 28.2 µM (active)
C/[N+]([O-])=C\c1ccc([N+](=O)[O-])o1 | inactive
O=C(Nc1ccc(S(=O)(=O)Nc2nccs2)cc1)c1cc(=O)[nH]c2ccccc12 | inactive
O=C(Nc1ccc(Br)cn1)C1CCN(S(=O)(=O)c2cccs2)CC1 | inactive
Cc1ccc(-n2[nH]c(C)c(/C=N/NC(=O)c3cccc([N+](=O)[O-])c3)c2=O)cc1C | 5.01 µM (active)
COc1ccc(-c2cc(C(=O)NCc3ccco3)no2)cc1OC | inactive
CC1CCN(c2c(NCc3ccc(C(=O)NCc4ccccc4)cc3)c(=O)c2=O)CC1 | inactive
CCc1ccc(N(CC)c2ncnc3nc[nH]c23)cc1 | 10 µM (active)
O=C1CC(Cc2ccc(Cl)cc2)C(=O)N1c1cc(Cl)ccn1 (stereo unspecified) | inactive
COc1cccc(NC(=O)CN(C)S(=O)(=O)c2ccc(C)cc2)c1 | inactive
CCN(CC)S(=O)(=O)c1ccc(N(C)Cc2ccc(C(F)(F)F)cc2)nc1 | 10 µM (active)
O=C(CSc1nc(-c2ccco2)cc(C(F)(F)F)n1)NCc1cccs1 | 15.8 µM (active)
NC(=O)C(=O)N/N=C/c1ccc([N+](=O)[O-])o1 | inactive
CCNC(=S)N1CCN(C(=O)c2ccco2)CC1 | inactive
Fc1ccc(-c2csc(-c3ccc(C4SCCS4)cc3)n2)cc1F | inactive
CCOC(=O)c1sc(NC(=O)CSc2ncccn2)c(C#N)c1C | inactive

SMILES | Potency
O=C(O)CCCCCNc1ncnc2ccc(Br)cc12 | inactive
Cc1ccc(Cl)c(OCC(=O)NN2CCN(C)CC2)c1 | inactive
O=C(CC(=O)Nc1ccc(Cl)c(Cl)c1)N/N=C/c1ccc(O)cc1 | inactive
O=C1C2C3C=CC(C4CC34)C2C(=O)N1/N=C/c1ccc(-c2ccccc2[N+](=O)[O-])o1 (stereo unspecified) | 25.1 µM (active)
COC(=O)/C=C(\Oc1ccccc1)C1(O)CCCCC1 | inactive
COc1ccc(Cn2c(=O)sc3ccccc32)cc1OC | 0.631 µM (active)
O=C1CC2(CC(c3ccc(Cl)cc3)=NO2)C(=O)N1c1ccccc1 (stereo unspecified) | inactive
O=C(c1ccc(=O)oc1)N1CCC(C(O)(c2ccccc2)c2ccccc2)CC1 | inactive
CN(C)c1ccc(/C=N/N(Cc2ccccc2)c2ccccc2)cc1 | inactive
CN(C)c1ccnc2sc3c(=O)n(Cc4ccccc4)cnc3c12 | 7.08 µM (active)
COc1ccc(NC(=O)C(Br)C(C)C)cc1 (stereo unspecified) | 0.891 µM (active)
Oc1ccc(Cl)c2c1CCC2 | inactive
CCOc1cc(N2CCOCC2)c(OCC)cc1NC(=O)c1cc(C)nc2ccccc12 | inactive
CCn1c(CN2C(=O)CSc3ccccc32)n[nH]c1=S | inactive
Cn1nnc(NC(=S)NC(=O)c2ccccc2)n1 | inactive
Cc1c(NC(=O)CN2C(=O)C(=O)N(Cc3ccccc3)C2=O)c(=O)n(-c2ccccc2)n1C | inactive
CCCCNc1nc2c(c(=O)n(C)c(=O)n2C)n1Cc1cccc(OC)c1 | 7.08 µM (active)
COCCn1c(CN(Cc2ccccc2)Cc2ccccc2)nc2c1c(=O)n(C)c(=O)n2C | inactive
COc1ccc2c(c1)SC(C)CC2=O (stereo unspecified) | inactive
O=c1[nH]n2c(-c3ccccc3)nc(O)c2c2ccccc12 | inactive
COc1cccc(NC(=O)c2ccc(S(=O)(=O)N(C)C)cc2)c1 | inactive
COc1ccc2c(c1)OC(O)(C(F)(F)C(F)F)CC2=O (stereo unspecified) | 20 µM (active)

SMILES | Potency
Cc1cc(C)cc(OCC(=O)O/N=C(\N)Cc2ccc([N+](=O)[O-])cc2)c1 | inactive
CCCc1nc2oc3c(=O)[nH]cnc3c2c2c1COC(C)(C)C2 | inactive
CN(CC(O)COc1ccc(S(=O)(=O)N2CCOCC2)cc1Cl)C1CCCCC1 (stereo unspecified) | inactive
CC[n+]1c(C)n(-c2ccccc2)c2ccc(NC(C)=O)cc21 | 3.98 µM (active)
Cn1c(=O)n(C)c(=O)n(CC(=O)N2CCCCC2)c1=O | 3.55 µM (active)
COCCNC(=O)c1snc2ccc(Cl)cc12 | 10 µM (active)
CN1CCN(S(=O)(=O)c2ccc(NC(=O)c3ccco3)cc2)CC1 | inactive
FC(F)(F)c1ccc(-n2cn[nH]c2=S)cc1 | inactive
CCN(CC(=O)Nc1ccc(S(=O)(=O)N2CCCC2)cc1)CC(=O)Nc1cccc(OC)c1 | inactive
Cc1cc(NCc2cccnc2)no1 | inactive
Cc1ccc(F)cc1NC(=O)Cc1nn(C)c(=O)c2ccccc12 | 14.1 µM (active)
COc1ccc(Cl)cc1C(=O)NNC(=O)c1nc2nc(C)cc(C)n2n1 | inactive
COC(=O)c1ccccc1NC(=O)c1ccccc1NS(C)(=O)=O | inactive
Cc1noc(C)c1C(=O)OCC(=O)/C=C1\N(C)c2ccccc2C1(C)C | inactive
COc1ccc(-c2csc(NC3OC(=O)c4ccccc43)n2)cc1 (stereo unspecified) | inactive
COC(=O)C1=C(C)N(C)C(=S)NC1c1cc(OC)ccc1OC (stereo unspecified) | inactive
O=C(Nc1cccc(-c2nc3ccccc3[nH]2)c1)c1ccc(C(=O)Nc2cccc(-c3nc4ccccc4[nH]3)c2)cc1 | inactive
c1ccc(Nc2nc(N3CCOCC3)c3ccccc3n2)cc1 | 12.6 µM (active)
O=S(=O)(Nc1ccc(OC(F)(F)F)cc1)c1cccc2nonc12 | inactive
CN(c1ccccc1)S(=O)(=O)c1cc(C(=O)OCC(=O)N2CCN(C(=O)c3ccco3)CC2)ccc1Cl | inactive
COc1ccc(S(=O)(=O)N(CC(=O)N/N=C/c2ccccc2C(=O)O)c2ccccc2OC)cc1 | inactive
CCOC(=O)C(NC(C)=O)C(=O)Nc1ccc(OC)cc1 (stereo unspecified) | inactive

SMILES | Potency
CCC(C)N1C(=O)S/C(=C/c2ccc(Sc3nc4ccccc4[nH]3)o2)C1=O (stereo unspecified) | 10 µM (active)
COc1ccc(NC(=O)C2CCC(CNc3c(N4CCCCC4)c(=O)c3=O)CC2)c(OC)c1 (stereo unspecified) | inactive
CN(Cc1nc(-c2cnccn2)no1)Cc1n[nH]c2c1CCCCC2 | inactive
COc1ccc(NC(=O)C(C)SCc2ccccc2)cc1 (stereo unspecified) | inactive
O=C(NCCCN1CCOCC1)c1ccc(N2CCCC2)c([N+](=O)[O-])c1 | inactive
Cc1cc(N)n(-c2ccc(S(=O)(=O)N3CCCC3)cc2[N+](=O)[O-])n1 | inactive
COc1cc(NC(=O)c2cccnc2SC)cc(OC)c1 | inactive
CCC(=O)N1CCCc2ccccc21 | inactive
Cc1[nH]n(-c2cccc(Cl)c2)c(=O)c1/C=N/n1c(C)nc2ccccc2c1=O | inactive
CCCCNC(=O)OCCSCCS(=O)(=O)c1ccc(Cl)cc1 | inactive
COc1cccc(/C=N/NC(=O)c2cccc([N+](=O)[O-])c2)c1OS(=O)(=O)c1ccc(C)cc1 | inactive
Cc1cc(CO)nn1-c1ccc([N+](=O)[O-])cc1 | inactive
CCC(C)N1C(=S)SC(C)(C)C1N(O)C(=O)NC1CCCCC1 (stereo unspecified) | inactive
O=c1c2ccccc2cnn1Cc1n[nH]c(=S)n1-c1ccccc1F | inactive
O=C(NCc1ccncc1)C(=O)NCc1ccco1 | inactive
C=CCSc1nc(N)cc(=O)[nH]1 | inactive
Cc1ccc(N=Nc2c(C)[nH]n(-c3ccccc3)c2=O)cc1 | inactive
Cn1nc(-c2ccc(Cl)cc2)c2cc(C(=O)NCc3ccco3)sc21 | 20 µM (active)
CC(C)(O)c1ccccc1CC[C@H](SCC1(CC(=O)O)CC1)c1cccc(/C=C/c2ccc3ccc(Cl)cc3n2)c1 | inactive
COc1cc2c(cc1OC)[C@@H](Cc1cc(OC)c(OC)c(OC)c1)[N+](C)(CCCOC(=O)CC/C=C/CCC(=O)OCCC[N+]1(C)CCc3cc(OC)c(OC)cc3[C@H]1Cc1cc(OC)c(OC)c(OC)c1)CC2 (stereo partly specified) | inactive
COC(=O)c1cccc(NS(C)(=O)=O)c1 | inactive
COCCn1c(C)cc(C(=O)CSc2nc3ccccc3c(=O)n2C(C)COC)c1C (stereo unspecified) | inactive

SMILES | Potency
Clc1ccc2nc(-c3ccccc3)nc(C(Cl)Cl)c2c1 | 1.41 µM (active)
CC(C)CN(CC(C)C)CC(O)CN(c1ccccc1)S(=O)(=O)c1ccccc1[N+](=O)[O-] (stereo unspecified) | inactive
Nc1ccc(C(=O)Nc2ccccc2N)cc1 | inactive
Cc1ccc(C)c2c1cc(C)c1nnc(SCC(=O)Nc3cccc(C(=O)O)c3)n12 | inactive
CCOC(=O)c1cc(NC(=O)c2cccnc2)cc(C(=O)OCC)c1 | inactive
O=C(C1=C(O)C(=O)N(CCOCCO)C1c1ccccn1)c1cccs1 (stereo unspecified) | inactive
CCOc1ccc(NC(=O)c2ccccc2NS(C)(=O)=O)cc1 | inactive
Cc1nc2ccc(C(=O)O)cc2[nH]1 | inactive
O=S(=O)(c1ccc(Cl)cc1)N1CCCN(c2ccc(C(F)(F)F)cn2)CC1 | inactive
CCCCN(CCCC)CC(O)Cn1c2ccccc2c(=O)c2ccccc21 (stereo unspecified) | inactive
CC(C)(C)NC(=O)/C(=C/c1cccnc1)NC(=O)c1ccco1 | inactive
O=C1CCCN1CCCNc1ncnc2c1[nH]c1ccccc12 | inactive
COc1ccc(Cc2cc(-c3ccc(F)cc3)n[nH]c2=O)cc1 | inactive
O=C1C2C3C=CC(C3)C2C(=O)N1c1ccc(S(=O)(=O)Nc2nccs2)cc1 (stereo unspecified) | inactive
CN1/C(=C\C(=O)c2cccnc2Cl)C(C)(C)c2ccccc21 | inactive
Cc1cccc(CSc2nnc(Cn3c(=O)sc4ccccc43)n2C)c1 | inactive
Fc1ccccc1/C=N/n1c(-c2cccnc2)n[nH]c1=S | inactive
CCOC(=O)c1c(NC(=O)c2ccc(N3CCOCC3)c([N+](=O)[O-])c2)sc(C)c1C | inactive
